# Measured values: PubChem BioAssay (NCI)
# The panel holds about 83,000 compounds, 20% with a hit somewhere; the sample as a whole holds those more often.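 Activity criterion: percent growth below 10, measured after cells in 96-well plates were exposed to a single compound concentration for 48 hours.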 Unmarked numbers belong to inactive results. Activity calls are given as the source filed them.
# Assays:
# Assay in all cases: NCI-60 one-dose screen, 48 h (100 = growth as untreated, 0 = no growth, -100 = all killed)
# Details in all cases: 10 µM unless noted
# SR leukemia = system: SR leukemia
# RPMI-8226 leukemia = system: RPMI-8226 leukemia
# OVCAR-8 ovarian = system: OVCAR-8 ovarian
# OVCAR-5 ovarian = system: OVCAR-5 ovarian
# OVCAR-4 ovarian = system: OVCAR-4 ovarian
# SK-OV-3 ovarian = system: SK-OV-3 ovarian
# IGROV1 ovarian = system: IGROV1 ovarian
# OVCAR-3 ovarian = system: OVCAR-3 ovarian
# HS 578T breast = system: HS 578T breast
# NCI/ADR-RES ovarian = system: NCI/ADR-RES ovarian
# T-47D breast = system: T-47D breast
# BT-549 breast = system: BT-549 breast
# MDA-MB-435 melanoma = system: MDA-MB-435 melanoma
# SW-620 colon = system: SW-620 colon
# MCF7 breast = system: MCF7 breast
# HCT-116 colon = system: HCT-116 colon
# HCC-2998 colon = system: HCC-2998 colon
# KM12 colon = system: KM12 colon
Structure (SMILES),growth (SR leukemia),growth (RPMI-8226 leukemia),growth (OVCAR-8 ovarian),growth (OVCAR-5 ovarian),growth (OVCAR-4 ovarian),growth (SK-OV-3 ovarian),growth (IGROV1 ovarian),growth (OVCAR-3 ovarian),growth (HS 578T breast),growth (NCI/ADR-RES ovarian),growth (T-47D breast),growth (BT-549 breast),growth (MDA-MB-435 melanoma),growth (SW-620 colon),growth (MCF7 breast),growth (HCT-116 colon),growth (HCC-2998 colon) [%],growth (KM12 colon)
Cc1ccccc1COc1ccc(-c2onc(C)c2-c2ccc(Cl)cc2)cc1,34%,81%,75.8%,87.6%,82.7%,59.5%,52.5%,20.7%,59.4%,39.2%,61.1%,66.2%,-1.01% (active),31.7%,31.7%,34%,86.6,54.3%
CCOC(=O)c1c(C(=O)OCC)c2cc(-c3ccn4c(C(=O)c5ccccc5)c(C(=O)OCC)c(C(=O)OCC)c4c3)ccn2c1C(=O)c1ccccc1,90.4%,50.6%,71.8%,130%,89.2%,109%,82.3%,95%,80.7%,89.5%,82.5%,93.4%,99.9%,105%,92.9%,103%,95.2,87.7%
OCC(O)c1nc2ccc3[nH]ncc3c2c2c1CCCC2 (stereo not drawn),-4.58% (active),10.2%,10.8%,10.2%,50.4%,40.9%,10.4%,16.1%,-10.5% (active),9.22% (active),14%,-24.6% (active),17.4%,3.04% (active),8.02% (active),1.98% (active),29.5,4.4% (active)
C/C1=C\CC[C@@]2(C)O[C@H]2[C@H]2OC(=O)C(CN3CCN(CC4C(=O)O[C@H]5[C@H]4CC/C(C)=C/CC[C@@]4(C)O[C@@H]54)CC3)[C@@H]2CC1 (stereo partly drawn),66%,79%,91.5%,103%,103%,110%,101%,79.7%,98.7%,101%,81.5%,105%,89.1%,86.3%,74.4%,88%,,98.5%
O=C1/C(=C/c2ccccc2O)N=C2SCCCN12,117%,103%,98.4%,91.7%,82.9%,100%,91.3%,92.9%,87.7%,99.6%,84.5%,98%,96.6%,89.3%,92.2%,95.5%,,90.2%
C=C(C)C1CC(O)C2(C)CCCC3C2C1CC(C)C3(C)CC/C(C)=C/C(O)C1CCC(=O)c2c(OC)cc(OC)cc21 (stereo not drawn),26.6%,6.09% (active),41.6%,86.9%,23.3%,51%,50.9%,32.7%,61.6%,45.9%,37.2%,60.4%,41.7%,47.1%,30.1%,28.5%,76.9,40.9%
O=c1oc2c(C(F)(F)F)cccc2cc1-c1csc(Nc2ccc(OCCF)cc2)n1,6.43% (active),15.9%,4.22% (active),67.5%,40.4%,15.1%,21.4%,-21.4% (active),22.7%,17.5%,71.1%,31.5%,-22.9% (active),26.1%,15.3%,-26.3% (active),,2.28% (active)
CCCCn1c(-c2ccc(C(=O)O/N=C(\N)c3ccc4ccccc4c3)cc2)nc(-c2ccccc2)c1-c1ccccc1,12.1%,67.3%,72.2%,79.1%,55.5%,99%,-61.9% (active),71.7%,57.9%,30.9%,46.2%,87.9%,85.1%,80.1%,61.2%,60.8%,95.8,76.7%
NCCNc1nc(Nc2ccc(-c3nc4ccccc4[nH]3)cc2)c2cn[nH]c2n1,-3.8% (active),-11.7% (active),43.9%,125%,88.4%,111%,97.6%,83.9%,41.8%,94.9%,60.8%,80.2%,94%,28.4%,39.2%,14.9%,,25.2%
COc1ccccc1NS(=O)(=O)c1ccc2oc(SC(C)C)nc2c1,54.9%,52.2%,83.1%,82.1%,53%,114%,92.1%,85.7%,95.4%,43.8%,67.2%,87.6%,88.2%,102%,82.3%,63.4%,26,98.7%
CC/C=C\C[C@H](O)C/C=C1/C(=O)C=C[C@@]1(C)C/C=C\CCCC(=O)OC,103%,103%,97.8%,99.8%,101%,112%,109%,114%,103%,94.8%,98.2%,104%,106%,114%,92.8%,94%,,102%
Cn1c(NCCc2ccc(O)c(O)c2)nc2c1c(=O)n(Cc1ccc(Br)cc1)c(=O)n2C,61.6%,25.6%,71.9%,99.4%,53.2%,75.5%,37.7%,69.4%,95.3%,82.5%,53.3%,73%,79%,81.4%,80%,67.4%,94,76%
O=C(O)COc1ccc(Cl)cc1C1CCCCC1,95.4%,102%,103%,107%,109%,107%,117%,115%,105%,104%,114%,117%,107%,104%,104%,101%,,103%
Nc1n[nH]c2cc(F)c([C@@H]3Nc4ccc5[nH]ncc5c4[C@H]4C5CCC(C5)[C@@H]34)cc12 (stereo partly drawn),9.53% (active),32.1%,19.5%,30.1%,32.1%,20.6%,15%,12.9%,-4.82% (active),-26.9% (active),97.6%,-7.74% (active),-15.3% (active),21.7%,16.3%,-29.3% (active),15.9,1.62% (active)
CCCc1cc(=O)n2c(C(=O)Nc3cccc(C(=O)OCC)c3)c(C(=O)Nc3ccc(F)cc3)sc2n1,82.4% [30 µM],57% [30 µM],-19.2% [30 µM] (active),71.2% [30 µM],9.71% [30 µM] (active),62.2% [30 µM],42.2% [30 µM],-4.26% [30 µM] (active),14.3% [30 µM],47.3% [30 µM],53.9% [30 µM],82.5% [30 µM],73.4% [30 µM],55.9% [30 µM],57.4% [30 µM],17.7% [30 µM],,82.9% [30 µM]
COc1ccc(S(=O)(=O)N2CC3(COC3)C2)cc1NC(=O)c1[nH]c(C)c2c1CCCCC2=O,51.3%,25.8%,54.2%,61.1%,56.6%,39.8%,44%,54.4%,26.7%,91.1%,37%,73.3%,45.5%,72.9%,21.9%,51.7%,58.7,54.6%
CC/C=C\C[C@H]1C/C=C2/C(=O)C=C[C@H]2C/C=C\CCCC(=O)O1,4.6% (active),-10% (active),0.796% (active),87.8%,29.5%,37.3%,12.4%,6.53% (active),54.2%,22.4%,27.4%,32%,9.04% (active),25.4%,46.2%,-41.9% (active),,-3.28% (active)
